# From PubChem BioAssay (NCATS)
# Values joined by “and” are separate entries in the source; they are usually repeats but may differ in a detail not shown here. Equal values may be shown once. Results filed as inconclusive are left out. A call without a number means that no potency is given here. Active and inactive are the calls of the source. The call rests on the fitted dose curve; in most records, active means well fitted activation curve with a large enough effect in the signal ratio; inconclusive means small, poorly fitted or top-dose-only effect, or effect the other way, or a change in a side signal; inactive means flat fitted curve, though single readings scatter; the % refers to the signal ratio.
# Assay: qHTS assay for small molecule agonists of the antioxidant response element (ARE) signaling pathway (AID 651741)
# Details: HepG2 ARE-bla reporter, beta-lactamase FRET ratio, 16 h; series mostly up to 96 µM
# Excerpt: National Center for Advancing Translational Sciences [NCATS]
# NIH Chemical Genomics Center [NCGC]
# U.S. Environmental Protection Agency [EPA]
# National Institutes of Environmental Health Sciences [NIEHS]
# National Toxicology Program [NTP]
# Oxidative stress has been implicated in the pathogenesis of a variety of diseases ranging from cancer to neurodegeneration. The antioxidant response element (ARE) signaling pathway plays an important role in the amelioration of oxidative stress. The CellSensor ARE-bla HepG2 cell line (Invitrogen) can be used for analyzing the Nrf2/antioxidant response signaling pathway. Nrf2 (NF-E2-related factor 2) and Nrf1 are transcription factors that bind to AREs and activate these genes. The CellSensor ARE-bla Hep G2 cell line contains a beta-lactamase reporter gene under control of the Antioxidant Response Element (ARE) stably integrated into HepG2 cells. The activation of the report gene under culture conditions can be detected by fluorescence intensity. This cell line can be used to screen chemicals in a 1536-well plate format and to identify agonists that induce oxidative stress.
# The ARE-bla cells were dispensed at 2,000 cells/5 ul/well in 1536-well black wall/clear bottom plates using a Multidrop dispenser. After the assay plates were incubated at a 37 C/5% CO2 incubator for 5 hours, 23 nL of compounds dissolved in DMSO, positive controls or DMSO only was transferred to the assay plate by a pin tool. The plates were incubated at 37 C for 16 hours. After 1 uL of LiveBLAzer B/G FRET substrate was added using a Flying Reagent Dispenser, the plates were incubated at room temperature for 2 hours, and fluorescence intensity was measured by an Envision plate reader.
# Potency means the concentration at half of the fitted maximal effect.
row,Structure (SMILES),Potency
1,[CH3][Hg][Cl],23.7 µM (active)
2,CCOP(=S)(OCC)SCCl,inactive
3,O=C(O)C(F)(F)C(F)(F)C(F)(F)C(F)(F)C(F)(F)F,inactive
4,Cc1ccn2nc(S(=O)(=O)Nc3c(F)cccc3F)nc2n1,inactive
5,O=S(=O)(c1ccc(Cl)cc1)c1cc(Cl)c(Cl)cc1Cl,27.3 µM (active)
6,S=C([S-])NCCNC(=S)[S-].[Mn+2],30.6 µM (active) and 27.3 µM (active)
7,COc1nn(C(=O)NS(=O)(=O)c2ccccc2OC(F)(F)F)c(=O)n1C,inactive
8,O=C(O)CN(CCN(CC(=O)O)CC(=O)O)CC(=O)O,inactive
9,Cc1ccccc1C(=O)Nc1cccc(OC(C)C)c1,inactive
10,N#CC(Cl)Cl,26.6 µM (active)
11,O=[N+]([O-])c1ccc(Oc2ccc(C(F)(F)F)cc2[N+](=O)[O-])cc1,48.6 µM (active)
12,C=CC(=O)OCCCCCC(C)C,inactive
13,CCCN(CC)CC1COC2(CCC(C(C)(C)C)CC2)O1 (stereo not given),inactive
14,O=C(O)C(F)(F)C(F)(F)C(F)(F)C(F)(F)C(F)(F)C(F)(F)C(F)(F)C(F)(F)F,24.3 µM (active)
15,CCOP(=S)(OCC)SCn1c(=O)oc2cc(Cl)ccc21,27.3 µM (active)
16,CC(C)Oc1cc(-n2nc(C(C)(C)C)oc2=O)c(Cl)cc1Cl,61.1 µM (active)
17,CC(C)=C[C@@H]1[C@@H](C(=O)OCN2C(=O)C3=C(CCCC3)C2=O)C1(C)C,54.5 µM (active)
18,CCCSC(=O)N(CCC)CCC,inactive
19,CCOC(=O)C(Cl)Cc1cc(-n2nc(C)n(C(F)F)c2=O)c(F)cc1Cl (stereo not given),54.5 µM (active)
20,Clc1ccc([C@]2(Cn3cncn3)C[C@H](Br)CO2)c(Cl)c1,inactive

row,Structure (SMILES),Potency
1,CCC(C)c1cc([N+](=O)[O-])cc([N+](=O)[O-])c1O (stereo not given),2.73 µM (active)
2,CN(C)c1nc(=O)n(C2CCCCC2)c(=O)n1C,inactive
3,CC1(C)CON(Cc2ccccc2Cl)C1=O,inactive
4,CCCOCC(=Nc1ccc(Cl)cc1C(F)(F)F)n1ccnc1,19.3 µM (active)
5,C=CCC1=C(C)[C@@H](OC(=O)[C@@H]2[C@@H](C=C(C)C)C2(C)C)CC1=O,61.1 µM (active)
6,CCCCCCCCCCCCN(C)C,inactive
7,CCNc1nc(Cl)nc(NC(C)(C)C)n1,inactive
8,C=C1CC[C@H](O)C/C1=C/C=C1\CCC[C@]2(C)[C@@H]([C@H](C)CCCC(C)C)CC[C@@H]12,23.7 µM (active)
9,COC(=O)/C=C(\C)OP(=O)(OC)OC,inactive
10,CC(C)N(C(=O)CCl)c1ccccc1,17.2 µM (active)
11,c1ccc(-c2ccc(-c3ccccc3)cc2)cc1,19.3 µM (active)
12,Oc1cc(Cl)cc(Cl)c1Cl,66.8 µM (active)
13,COS(C)(=O)=O,42.2 µM (active)
14,CN(C)c1ccc(N=O)cc1,13.3 µM (active)
15,O=C(O)C1C(C(=O)O)C2(Cl)C(Cl)=C(Cl)C1(Cl)C2(Cl)Cl (stereo not given),inactive
16,CC1=NNC(=O)N(/N=C/c2cccnc2)C1,inactive
17,COP(=O)(OC)Oc1ccc([N+](=O)[O-])cc1,inactive
18,O=C(O)[C@@H]1[C@H](C(=O)O)[C@@]2(Cl)C(Cl)=C(Cl)[C@]1(Cl)C2(Cl)Cl,inactive
19,CC(Oc1cccc(Cl)c1)C(=O)O (stereo not given),inactive
20,O=[N+]([O-])c1ccc(Nc2ccccc2)cc1,48.6 µM (active)
